According to PubChem BioAssay AID819 (Columbia University Molecular Screening Center, 2007):
Among all 94,000 compounds or so, about 280 (0.3%) were called active. This is one part of a sample in which actives are shown more often than they occur. A number with no mark means an inactive call.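 Rule for the calls: active = activation above 40%, about the mean plus 3 SD, also judged a hit on visual image review; inconclusive = activation above 40% but not a hit on visual review; inactive = activation not above 40% and no visual hit.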

experiment: enhancers of NFkB p65 translocation in HUVEC – imaging, IL-1B stimulus, high-content imaging, primary screen (AID 819); conditions: HUVEC IL-1B NFkB p65 nuclear translocation imaging; at 2 µM; stronger effect = higher value;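 note: percent activation is computed from the nuclear over cytoplasmic p65 intensity ratio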

Compared with `CCn1c(COc2ccc(OC)cc2)nnc1SCC(=O)Nc1cc(OC)ccc1OC`, `COc1ccc(OCC(=O)NN2Cc3ccccc3C2=N)cc1` is higher in activation: 4.96% for the first, 12.3% for the second.

First: COc1ccc2c(c1OC)C(=O)OC2c1c(O)nc(SC)n(-c2ccccc2)c1=O (configuration not stated)
Second: COc1ccc(NC(=O)CSc2nc(N)c(-c3ccccc3)c(=O)[nH]2)cc1
The activation of the first is lower: 1.27% for the first, 8.34% for the second.

First: O=C(COc1ccc2ccccc2c1)N1CCN(C(=O)c2cccs2)CC1
Second: COc1ccc(C2CC(c3cccs3)=Nc3ccccc3S2)cc1OC (configuration not stated)
The activation of the first is lower: -12.1% for the first, 3.96% for the second.

Going from `Cc1nc2c(-c3ccc(F)cc3)c(C)nn2c(C)c1CCC(=O)NCc1ccco1` to `Cc1cc(-c2ccccc2)n2nc(C)c(-c3ccccc3)c2n1`, the activation rises from -8.14% to -2.27%.

Compared with `CCOC(=O)C1=C(c2ccccc2)N=C2SCC(=O)N2C1c1ccc(O)c(OC)c1` (configuration not stated), `CCN(CC)C(=O)CSC1c2ccccc2C(=O)N1c1ccccc1` (configuration not stated) is lower in activation: 22.6% for the first, 16.1% for the second.

Compared with `CC(=O)c1ccc(OCCN2CCOCC2)cc1`, `COc1ccc(NC(=O)CCN2CCCC2)c(OC)c1` is lower in activation: 29.4% for the first, -7.64% for the second.

Going from `C/C(=N\NC(=O)c1ccc(C)cc1)C1C(=O)c2ccccc2C1=O` to `Cc1ccc(CNC(=O)CCNC(=O)Cn2ccc3ccccc3c2=O)cc1`, the activation falls from -6.49% to -10.3%.

Compared with `Cc1ccc2[nH]c(=O)c(CN(CCCN(C)C)C(=O)Nc3cccc(Cl)c3)cc2c1`, `Cc1ccc2c(c1)N(CC(=O)N(Cc1ccccn1)Cc1ccco1)C(=O)C(C(C)C)O2` (configuration not stated) is lower in activation: 20.3% for the first, -18% for the second.

Going from `COC(=O)c1cccc(-n2[nH]nnc2=S)c1` to `COCc1cc(C(C)=O)ccc1OC`, the activation rises from -3.54% to 2.42%.

Going from `CN(C)c1ccc(NC(=S)N(CCc2ccccc2)C2CC(=O)N(c3c(Cl)cccc3Cl)C2=O)cc1` (configuration not stated) to `CC(C)c1cc(C(N)=O)c(NC(=O)c2cccc(COc3ccc(Br)cc3)c2)s1`, the activation rises from -17.7% to 2.73%.

Going from `O=C(N/N=C/C=C/c1ccccc1)C1CC1(c1ccccc1)c1ccccc1` (configuration not stated) to `Cc1ccc(OCC(=O)N/N=C/c2ccncc2)cc1`, the activation rises from 4.51% to 9.97%.

Going from `CCCn1nnc(NC(=O)COc2ccc(CC)cc2)n1` to `CCOC(=O)c1c(NC(=O)CSc2nnc(CNc3ccc(C)cc3C)o2)sc(C)c1C`, the activation rises from 6.08% to 13.4%.

Compared with `COC(=O)CNC(=O)c1ccccc1[N+](=O)[O-]`, `CCOC(=O)NNC(=O)c1ccc(Cl)cc1` is lower in activation: 2.74% for the first, -2.19% for the second.

Going from `CCCCNC(=O)CCn1c(=S)[nH]c2cc3c(cc2c1=O)OCO3` to `CCOC(=O)c1c(NC(=O)CSc2nnc(C)c(=O)[nH]2)sc2c1CCC2`, the activation falls from -3.47% to -7.67%.

Compared with `CCOc1cc(/C=C2/N=C(c3ccc(C(C)(C)C)cc3)OC2=O)cc(Cl)c1OS(C)(=O)=O`, `CS(=O)(=O)N(CC(=O)Nc1ccc(F)cc1F)c1cccc([N+](=O)[O-])c1` is lower in activation: 15.4% for the first, 2.79% for the second.

Compared with `Cc1ccccc1OC/C(O)=C(\C#N)c1nc2ccccc2[nH]1`, `CCCC(O)(c1ccc(OC)cc1)C(CN(C)C)c1ccccc1` (configuration not stated) is higher in activation: -7.29% for the first, 8.96% for the second.

First: COC(=O)c1c(NC(=O)c2cccs2)sc2c1CCCC2
Second: CCN1CCC(=NNC(=O)c2ccc(C)c([N+](=O)[O-])c2)CC1
The activation of the first is lower: -38.1% for the first, 9.79% for the second.

In the case of `CCn1c(SC)nc(O)c(C(c2ccc(OC)c(O)c2)c2c(O)nc(SC)n(CC)c2=O)c1=O`, the activation is reported as 59.4% (active).
With `COC(=O)c1c(NC(=O)CSc2nncs2)sc2c1CCCCC2` the activation was 144% (active).
For `COc1ccc(NC(=O)CCNC(=O)Cn2ccc3ccccc3c2=O)c(OC)c1`, the activation was 49.9% (active).
